About 83,000 compounds went through this panel and 20% of them were active in at least one assay; those are over-represented in the sample as a whole.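 Activity criterion: percent growth below 10, measured after cells in 96-well plates were exposed to a single compound concentration for 48 hours.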 Values without a mark were called inactive. The source made the active and inactive calls.
Experiments:
Test in all cases: NCI-60 one-dose screen, 48 h (100 = growth as untreated, 0 = no growth, -100 = all killed)
Details in all cases: 10 µM unless noted
[1] = test system: NCI-H23 lung
[2] = test system: NCI-H226 lung
[3] = test system: HOP-62 NSCLC
[4] = test system: NCI-H460 lung
[5] = test system: HOP-92 NSCLC
[6] = test system: NCI-H522 lung
[7] = test system: A549/ATCC NSCLC
[8] = test system: 786-0 renal
[9] = test system: COLO 205 colon
[10] = test system: DU-145 prostate
[11] = test system: K-562 leukemia
[12] = test system: MALME-3M melanoma
[13] = test system: MDA-MB-231 breast
[14] = test system: RXF 393 renal
[15] = test system: SF-268 CNS
[16] = test system: SF-295 CNS
[17] = test system: SF-539 CNS
[18] = test system: UACC-257 melanoma
[19] = test system: M14 melanoma

Structure (SMILES)	growth [1]	growth [2] [%]	growth [3] [%]	growth [4]	growth [5] [%]	growth [6] [%]	growth [7] [%]	growth [8] [%]	growth [9] [%]	growth [10] [%]	growth [11] [%]	growth [12] [%]	growth [13] [%]	growth [14] [%]	growth [15] [%]	growth [16] [%]	growth [17] [%]	growth [18] [%]	growth [19] [%]
O=c1ccc(N=Nc2ccc([N+](=O)[O-])cc2)ccc1O	2.17% (active)	16.6	33	17.8%	47.5	14	31.5	42.3	16.7	38.4	13.7	22.9	13.9	46	23.2	12.6	16.7	21.9	44.6
CCCCC1CCCC12NC(=O)NC2=O (stereo not drawn)	99.3%	88.5	99.3	117%	93.6	106	117	105	120	109	127	100	107	113	99.5	109	113	112	109
COc1ccc(-n2c(N)c(-c3nc4ccccc4[nH]3)cc(C#N)c2=O)cc1	86.8%	35.3	90.8	87.1%	84.7	74.2	94.9	92.5	105	87.9	93.5	92.1	90.8	67.2	95.8	94.1	77.2	96.4	109
NC(=O)Nc1ccc2ncnc(Nc3ccc(Cl)cc3)c2c1	100%	99.8	86.2	87.9%	74.2	66.2	72.5	85.9	101	52	71.4	117	89.3	93.7	79.7	90.7	95.7	100	107
COc1ccc(-c2cnc3ccccc3n2)cc1	93.2%	82.7	87.9	101%	86.9	80.2	94.6	95.4	104	106	97.5	103	92.7	108	94.6	98.8	90.6	104	100
OC(COc1ccccc1Cl)CN1CCN(c2cccc(Cl)c2)CC1 (stereo not drawn)	100%	96.5	119	121%	79.2	88.5	101	98.3	101	114	108	107	89.3	118	105	105	101	93.4	98.1
CC1Cc2c(ncn3c(-c4ccc(F)cc4)nnc23)N(C)c2ccccc21 (stereo not drawn)	73.4%	33.2	59.5	5% (active)	35.9	63	16.3	29.9	43.6	63.8	70.4	37.4	–	66.4	56.6	74.1	74.9	69.7	59.4
C=CCc1cc(C)ccc1NC(C(=O)NCC(=O)OC)c1ccccc1 (stereo not drawn)	93.7%	95.1	85.5	116%	103	96.4	93	94.1	100	112	106	105	–	109	95	92.9	94.5	104	96.6
NCCOc1ncccc1/C=C1\c2ccccc2-c2ccc(C(F)F)cc21	42.3%	61.8	39.9	–	49.6	79	20.9	56.4	48.9	13.1	16.5	61.6	35.3	61.5	54.3	53.7	49.3	102	64.5

Source: PubChem BioAssay (NCI)
